# Screening results deposited in PubChem by National Center for Advancing Translational Sciences (NCATS).
# The list is not random: actives were taken first. Their share in the collection is about 21%.
# Pf growth 96h – inhibits malaria parasite growth, 96 h; P. falciparum luciferase reporter growth, 96 h; Potency, µM (top dose mostly 28.7 µM), usual class: inhibitors; 320,000 tested, 6.9% active; AID 504834
#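 Erythrocytes infected with luciferase-expressing P. falciparum were dispensed at 2% hematocrit and 0.05% parasitemia (final), then incubated with compounds 96 hours at 37 C in 5% CO2. Luminescence after detection reagent addition reported growth.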
# Sm TGR block – S. mansoni TGR enzyme inhibition; purified TGR, DTNB reduction, TNB absorbance 405 nm; Q962Y6; Potency, µM (highest dose often 114 µM), most hits filed as inhibitors; 360,000 tested, 3% active; note: nearly all actives have a fitted effect of over 60% in size
#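 Kinetic colorimetric format: TGR-catalysed, NADPH-driven DTNB reduction monitored via TNB absorbance. Enzyme dispensed at 20 nM; compound exposure 15 min at room temperature before reaction start.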
# Pf growth 48h – inhibits P. falciparum growth in the first generation, 48 h; 310,000 tested, 5.9% active; Potency, µM (highest dose often 28.7 µM), actives largely listed as inhibitors; P. falciparum luciferase growth in erythrocytes, 48 h
#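 Here the parasites carry a stable luciferase gene and grow inside erythrocytes in Albumax-based RPMI medium with compound for one erythrocytic cycle. Activity is scored as loss of luminescent signal.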
# Cycloheximide cs – counter-screen hit for Shiga toxin inhibitors, cycloheximide. cell reporter, cycloheximide protein synthesis inhibition counterscreen. max response, %. 300,000 tested, 12% active; in the data active = max response mostly above about 13%, no sharp cut-off; inactive = mostly below about 14%; note: read at 38.3 µM for the half of the compounds with a filed dose
# NS1 function inh – inhibitors of influenza NS1 protein function; AID 2326; Potency, µM (highest dose often 46.1 µM); 270,000 tested, 0.4% active; calls by dose curve; note: actives are rising curves; nearly all actives have a fitted effect of over 50% in size
#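 OD600 was taken as the measure of yeast growth restored by compound in an NS1-expressing S. cerevisiae strain. Cells had been washed out of glucose medium and diluted 1:100 into galactose -URA medium, pH 6.0.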
# Shiga toxin inh – Shiga toxin inhibition; inhibition, % at 38.7 µM; AID 2315; Vero cells, Shiga toxin protein synthesis inhibition reporter; 290,000 tested, 9.2% active; in the data active = inhibition mostly above about 28%, no sharp cut-off; inactive = mostly below about 43%
# Numbers stand for hits; i = inactive; ? = inconclusive; nt = not tested or not shown; [ ] = dose if it differs, or a comment. Unless noted, calls come from the whole dose curve; as a rule, active = well fitted curve in the direction sought with a large enough effect; inconclusive = small, poorly fitted or top-dose-only effect, or another doubt; inactive = no such curve, though single readings can be large; an effect the other way counts as inactive or inconclusive.
SMILES,Pf growth 96h,Sm TGR block,Pf growth 48h,Cycloheximide cs,NS1 function inh,Shiga toxin inh
Cc1c(NC(=O)Nc2cccc(C#N)c2)c(=O)n(-c2ccccc2)n1C,3.7µM,i,i,i,i,i
COc1ccc(C(CNC(=O)Nc2cccc(C)c2)N2CCN(C)CC2)cc1 (centres undefined),?,i,i,i,i,i
O=[N+]([O-])c1cccc(CSc2nnc3ccccn23)c1,i,i,i,i,i,i
COc1ccc(Cn2c(CCC(=O)Nc3cccc(Cl)c3)nc3cccnc32)cc1,nt,i,nt,nt,nt,nt
CCc1ccc(OCC(=O)NC(C)C)cc1,i,i,i,27,i,111
CC(Sc1nc(C(C)(C)C)cc(-c2ccccc2)c1C#N)C(=O)Nc1ccccc1 (centres undefined),?,i,i,i,i,i
N[C@@](CCc1ccccc1)(C(=O)O)c1ccccc1,nt,nt,nt,nt,i,nt
CCCS(=O)(=O)n1nc(-c2ccccc2)cc1N,9.3µM,i,nt,i,i,i
CC(C)c1ccc(NCCC(=O)c2ccc(Br)cc2)cc1,9.3µM,?,i,i,i,i
COc1cc(OC)c(Nc2nc3ccccc3c3nncn23)cc1Cl,nt,i,nt,nt,nt,nt
c1ccc2c(Oc3ccc4c(c3)OCO4)nncc2c1,i,i,i,29,i,76
Cc1ccc(-n2cc(C(=O)c3ccccc3O)cn2)cc1,i,i,i,53,i,61
Cc1ccc(S(=O)(=O)N2CCCCC2)cc1NC(=O)CSc1ncccn1,i,i,i,nt,nt,nt
CC(=O)c1cccc(NC(=S)NC(=O)c2ccc(Br)cc2)c1,i,i,i,32,i,i
Cc1cccc([C@@H]2[C@@H]3C(=O)N(Cc4ccccc4)C(=O)[C@@H]3[C@]3(Cc4ccccc4)C(=O)N(c4ccc(C(F)(F)F)cc4)C(=O)N23)c1,8.28µM,i,8.28µM,nt,nt,nt
Cc1ccc(NC(=O)COc2ccccc2C#N)cc1S(=O)(=O)N1CCCCCC1,8.3µM,i,?,nt,nt,nt
CCOC(=O)c1ccc(N2C(=O)CC(SCC(=O)Nc3ccc(S(N)(=O)=O)cc3)C2=O)cc1 (centres undefined),i,?,i,i,i,i
CCC(C)(Oc1ccc(C2(c3ccc(OC(C)(CC)C(=O)O)cc3)CCCCC2)cc1)C(=O)O (centres undefined),?,nt,i,nt,nt,nt
O=C(O)c1ccc(N2C(=O)CC(N3C(=O)/C(=C/c4ccc(Cl)cc4)SC3=S)C2=O)cc1 (centres undefined),i,i,i,i,i,i
COC(=O)CCC(=O)OC1(C)C(=O)C=C2C=C(C3CC3)N(C3CCCCC3)C=C2C1=O (centres undefined),?,i,?,i,i,i
O=C(CN1C(=O)S/C(=C\C=C\c2ccccc2)C1=O)Nc1ccc(C(=O)O)cc1,i,i,i,i,i,i
COc1cc([N+](=O)[O-])ccc1N,9.3µM,i,i,i,i,i
COc1ccc(-n2nnc3c(SCC(=O)c4ccccc4)ncnc32)cc1,1.9µM,i,i,i,i,i
Cc1nnc(SCC(=O)Nc2ccc3c(c2)OCCO3)n1N,nt,i,i,i,i,i
N#CC1=C2N=C(N)c3c(sc4c3CCCCC4)N2C2=C(C(=O)CCC2)C1c1ccccc1 (centres undefined),4.65µM,i,2.94µM,i,?,i
SMILES,Pf growth 96h,Sm TGR block,Pf growth 48h,Cycloheximide cs,NS1 function inh,Shiga toxin inh
N#Cc1ccccc1OCc1nnc(-c2ccccc2Br)o1,i,i,i,48,i,103
Oc1ccccc1/C=N/Nc1ncc(Br)cn1,i,i,2.08µM,65.8,i,74.2
CCNc1nc(NC(C)C)nc(Oc2ccc(OCCOc3ccc(C)cc3)nn2)n1,12µM,i,?,i,i,i
O=C(Nc1ccc2c(c1)CCC2)c1cccc(F)c1,i,i,i,75,i,113
CN1CCN(S(=O)(=O)Cc2ccc(Cl)cc2)CC1,?,i,?,i,i,i
O=C(c1ccco1)N(Cc1ccc(Cl)cc1)Cc1ccco1,i,i,i,i,i,i
CCc1ccc(CNC(=O)CN2C(=O)c3cccnc3Oc3ccc(C)cc32)cc1,nt,i,nt,nt,nt,nt
CCC1=C(OC(=O)N(CC)CC)N2C(=O)OC(=NCCOC)[C@]2(Cc2ccccc2)[C@H]2C1=CC[C@H]1C(=O)N(CC)C(=O)[C@H]12,?,i,13µM,i,i,i
CN(C)Cc1c(O)c(Cl)cc2c3c(c(=O)oc12)CCCC3,i,?,nt,i,i,i
Cc1ccc2nc(NC(=O)c3ccco3)sc2c1,i,i,nt,29.6,i,i
